Activity calls are given as the source filed them. Rule for the calls: active = hit-call score of the fitted dose curve at least 0.9, where 1 is the maximum; inactive = score below 0.9.
experiment: ATG_EGR_CIS: Attagene CIS-FACTORIAL HepG2 Assay for human Early Growth Response 1 (EGR1) (AID 2282938); conditions: HepG2 Attagene CIS-FACTORIAL EGR reporter mRNA; actives raise or lower the signal
Protocol: ATG_CIS is a cell-based, multiplexed-readout assay that uses HepG2, a human liver cell line, with measurements taken at 24 hours after chemical dosing in a 24-well plate.ATG_EGR_CIS is one of 52 assay component(s) measured or calculated from the ATG_CIS assay. It is designed to make measurements of mRNA induction, a form of inducible reporter, as detected with fluorescence intensity signals by Reverse transcription polymerase chain reaction (RT-PCR) and Capillary electrophoresis technology.Data from the assay component ATG_EGR_CIS was analyzed into 1 assay endpoint. This assay endpoint, ATG_EGR_CIS, was analyzed with bidirectional fitting relative to DMSO as the negative control and baseline of activity. Using a type of inducible reporter, measures of mRNA for gain or loss-of-signal activity can be used to understand the reporter gene at the transcription factor-level as they relate to the gene EGR1. Furthermore, this assay endpoint can be referred to as a primary readout, because this assay has produced multiple assay endpoints where this one serves a reporter gene function. To generalize the intended target to other relatable targets, this assay endpoint is annotated to the dna binding intended target family, where the subfamily is zinc finger.
Human liver HepG2 cells are transiently transfected with multiple reporter transcription units (MRTUs) in 6-well plates using FuGene 6 reagent (Roche; 3 ml FuGene/1 mg DNA). The MRTU constructs are regulated by a cis-regulating element (promoter). […] A major difference between the CIS and TRANS system is that in CIS activities of endogenous TFs are measured, whereas the TRANS assay evaluates changes in activities of exogenous, chimeric NR-Gal4 proteins. […] At the end of 24 hour incubation, total RNA was isolated using TriZol reagent (Invitrogen). The isolated RNA is then reverse-transcribed using oligo(dT) primer and Mo-MLV reverse transcriptase (Invitrogen) with DNAse I (Ambion) treatment for 30 min. The one-tenth of the produced cDNA was amplified by PCR using Taq DNA polymerase (Invitrogen) and two reporter sequence-specific primers. The PCR products were fluorescently labeled by primer extension with 6-arboxyfluorescein (6-FAM) 5'-labeled reporter sequence-specific primer (2 min at 95 C, 20 s at 68 C and 10 min at 72 C) and these products were digested with 5U of HpaI (New England Biolabs) for 2h at 37 C. The fragments were purified using Qiaquick PCR columns (Qiagen), analyzed on an ABI 3130xL genetic analyzer (Applied Biosystems) with peak positions identified by using a set of X-rhodamine (ROX)-labeled MapMarker1000 molecular weight standards (BioVentures). The raw capillary electrophoresis data was processed using Attagraph software (Attagene).

| Structure (SMILES) | outcome | AC50 |
| --- | --- | --- |
| NCC(F)(F)C(F)(F)C(F)(F)C(F)(F)F | inactive | – |
| OC(CCl)CCl | inactive | – |
| Cc1cccc(O)c1C | inactive | – |
| Cn1c(=O)c2[nH]cnc2n(C)c1=O | inactive | – |
| CCCCC(CC)C(=O)OCCOCCOCCOC(=O)C(CC)CCCC (stereo not given) | inactive | – |
| NC(=O)NN=Cc1ccc([N+](=O)[O-])o1 | inactive | – |
| c1ccc2ncccc2c1 | inactive | – |
| CCCCCCCCN(C)C | inactive | – |
| C[Si](C)(C)C(F)(F)C(F)(F)C(F)(F)F | inactive | – |
| c1ccc2cc3ccccc3cc2c1 | inactive | – |
| CC(C)c1nnc2ccc(-c3ocnc3-c3cc(F)ccc3F)cn12 | inactive | – |
| FC(F)(F)C(F)(F)C(F)(F)C(F)(F)C(F)(F)C(F)(F)I | inactive | – |
| O=C(O)[C@H](O)[C@@H](O)C(=O)O | inactive | – |
| CCCc1ccccc1 | inactive | – |
| FC(F)C(F)(F)COCC1CO1 (stereo not given) | inactive | – |
| OCC(CO)(CO)CO | inactive | – |
| OCCC(F)(F)C(F)(F)C(F)(F)C(F)(F)F | inactive | – |
| O=S(=O)(O)c1ccc(N=Nc2c(O)ccc3cc(S(=O)(=O)O)ccc23)cc1 | inactive | – |
| O=C(Cl)C(F)(F)C(F)(F)C(F)(F)C(=O)Cl | inactive | – |
| CCN(CC)C(=S)SSC(=S)N(CC)CC | – | 125 µM (active) |

| Structure (SMILES) | outcome | AC50 |
| --- | --- | --- |
| CC[C@H](C)C(=O)O[C@H]1C[C@H](O)C=C2C=C[C@H](C)[C@H](CC[C@@H](O)C[C@@H](O)CC(=O)O)[C@H]21 | inactive | – |
| OCCNCCO | inactive | – |
| FC(F)=C(F)C(F)(F)C(F)(F)C(F)(F)C(F)(F)C(F)(F)C(F)(F)F | inactive | – |
| OCc1ccccc1 | inactive | – |
| Cc1nc(-c2ccccn2)ncc1C(=O)Nn1cc(C)c2cc(F)ccc21 | inactive | – |
| CC(=O)c1ccccc1 | inactive | – |
| COS(C)(=O)=O | inactive | – |
| CCOc1ccc2[nH]cc(C(=O)NCc3ccccc3)c(=O)c2n1 | inactive | – |
| O=S(=O)(O)CCC(F)(F)C(F)(F)C(F)(F)C(F)(F)C(F)(F)C(F)(F)F | inactive | – |
| O=C(O)CO | inactive | – |
| OC[C@H]1O[C@@H]2O[C@H]3[C@H](O)[C@@H](O)[C@@H](O[C@H]4[C@H](O)[C@@H](O)[C@@H](O[C@H]5[C@H](O)[C@@H](O)[C@@H](O[C@H]6[C@H](O)[C@@H](O)[C@@H](O[C@H]7[C@H](O)[C@@H](O)[C@@H](O[C@H]1[C@H](O)[C@H]2O)O[C@@H]7CO)O[C@@H]6CO)O[C@@H]5CO)O[C@@H]4CO)O[C@@H]3CO | inactive | – |
| CCCCCCCCCC | inactive | – |
| Cc1ccc(S(=O)(=O)NC(=O)NN2CCCCCC2)cc1 | inactive | – |
| O=S1(=O)CCCO1 | inactive | – |
| C[C@]12C=CC(=O)C=C1CC[C@H]1[C@@H]3C[C@@H](O)[C@](O)(C(=O)CO)[C@@]3(C)C[C@H](O)[C@@]12F | inactive | – |
| CCCOc1ccc(S(=O)(=O)N2CCN(CC)CC2)cc1-c1nc2c(CC)n(Cc3ccccn3)nc2c(=O)[nH]1 | – | 22.2 µM (active) |
| FC(F)(F)COC(OCC(F)(F)F)OCC(F)(F)F | inactive | – |
| Cc1ncc([C@@H](CCCCCCc2ccc3c(n2)NCCC3)CC(=O)O)cn1 | inactive | – |
| OCCOCCOCCO | inactive | – |
| Nc1ccn([C@@H]2O[C@H](CO)[C@@H](O)[C@@H]2O)c(=O)n1 | inactive | – |

Reference: PubChem BioAssay (EPA / NIEHS)
